Screening results from PubChem BioAssay.
SNCA expr inh – SNCA gene expression inhibition; Potency, µM (series often up to 57.2 µM), for the others: at the highest dose activity change, negative = inhibition, most hits filed as inhibitors; AID 1671194; hit rate 0.17% among 140,000; HEK-293 SNCA-luciferase knock-in, luminescence, 24 h;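 further: plate controls were DMSO cells for no effect and cell-free wells for full effect; nearly all actives have a fitted effect of over 45% in size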
GPT2 inhibitor – blocks human glutamate pyruvate transaminase 2; Q8TD30; Recombinant GPT2, coupled pyruvate oxidase/HRP Amplex Red fluorescence; Potency, µM (highest dose often 57.7 µM), for inactives: top-dose activity change, negative = inhibition, actives largely listed as inhibitors; hit rate 0.25% among 100,000; AID 1671188; further: nearly all actives have a fitted effect of over 60% in size
Target sequence (Q8TD30 whole entry, looked up): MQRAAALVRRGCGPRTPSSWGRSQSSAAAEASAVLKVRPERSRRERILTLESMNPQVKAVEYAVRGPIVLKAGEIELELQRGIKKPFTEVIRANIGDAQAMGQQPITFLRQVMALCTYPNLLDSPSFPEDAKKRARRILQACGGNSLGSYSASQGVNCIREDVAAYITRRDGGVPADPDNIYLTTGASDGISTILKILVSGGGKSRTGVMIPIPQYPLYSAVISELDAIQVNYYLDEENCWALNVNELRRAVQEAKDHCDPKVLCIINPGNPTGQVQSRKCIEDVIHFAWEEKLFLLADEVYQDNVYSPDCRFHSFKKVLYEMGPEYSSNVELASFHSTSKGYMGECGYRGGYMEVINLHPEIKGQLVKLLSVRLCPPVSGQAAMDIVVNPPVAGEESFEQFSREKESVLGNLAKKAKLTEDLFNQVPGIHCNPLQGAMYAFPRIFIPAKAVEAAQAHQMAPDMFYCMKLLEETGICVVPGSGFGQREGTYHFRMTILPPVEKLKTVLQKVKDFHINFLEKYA
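Inhibition is scored from Amplex Red fluorescence generated when pyruvate oxidase and HRP act on pyruvate released by GPT2. Reactions contain 10ng/uL enzyme, 250uM a-KG and 2mM L-alanine and run 30 min at room temperature.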
HEK293 viab – reduces viability of HEK-293 SNCA reporter cells; HEK-293-SNCA-luc viability, GF-AFC fluorescence, 24 h; Potency, µM (highest dose often 57.1 µM), without a hit: at the highest dose activity change, negative = cytotoxicity, actives largely listed as cytotoxic; hit rate 0.12% among 150,000;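 further: 0% = DMSO-treated cells and -100% = medium-only wells without cells; nearly all actives have a fitted effect of over 30% in size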
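Cytotoxicity counterscreen: after 24 h compound treatment of genome-edited SNCA-luciferase HEK-293 cells, live-cell protease substrate GF-AFC read by fluorescence after 30 min; activity scaled between DMSO (0%) and medium-only (-100%), curves Hill-fitted.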
Starred values were filed as active, the others as inactive; i = inactive; ? = inconclusive; . = no result given; ! = not confirmed by another sample; [ ] = remark or other dose. Shown are actives, neighbours in structure and some others; about 0.32% of the full set was active somewhere. The call rests on the fitted dose curve; in most records, active means well fitted curve in the direction sought with a large enough effect; inconclusive means small, poorly fitted or top-dose-only effect, or another doubt; inactive means no such curve, though single readings can be large; an effect the other way counts as inactive or inconclusive. Unless noted, on the % scale 0 is the no-effect control and ±100 the full control effect; potency means the concentration at half of the fitted maximal effect.

SMILES	SNCA expr inh	GPT2 inhibitor	HEK293 viab
COc1cccc(C(=O)NC2CCN(c3nccc(Nc4ccccc4OC)n3)CC2)c1	-13.3%	1.8%	-5.9%
COc1ccccc1-c1cccc(C(=O)O)c1	-16.8%[87.6 µM]	-9.7%[88.5 µM]	-1.7%[87.6 µM]
Cc1cc(Nc2cc(N3CCN(C)CC3)nc(/C=C/c3ccccc3)n2)n[nH]1	.	i	29.9µM*
Cc1cccc(NC(c2cccc(Cl)c2)c2ccc3cccnc3c2O)n1 (configuration not stated)	8.91µM*	.	-4.0%
CCCCS(=O)(=O)c1oc(-c2ccc(F)cc2)nc1S(=O)(=O)c1ccccc1	?	.	14.1µM*
COc1ccc2c(c1)c1c(c(=O)n(Cc3ccccc3)c(=O)n1Cc1ccccc1Cl)n2C	3.16µM*	.	-1.0%
CNC(=O)c1c(F)cccc1Nc1nc(Nc2cc3c(cc2OC)CCN3C(=O)CN(C)C)nc2[nH]ccc12	13.6µM*	?	-17.3%
Cc1ccc2c(n1)O[C@@H](COCc1ccccc1)CN(Cc1ccc3c(c1)OCO3)C2=O	0.9%[25.6 µM]	i	-14.0%[23.9 µM]
CCN(Cc1ccccc1)C(=O)CCC1CCN(S(=O)(=O)c2ccccc2)CC1	-29.0%	0.8%	2.7%
O=C(Nc1ccc(F)cc1)c1nc2sccn2c1-c1cccc(C(F)(F)F)c1	-7.3%	i	-4.6%
COc1ccc(CNC(=O)CNC(=O)c2cccc(-c3ccc(SC)cc3)c2)cc1OC	12.5%	-1.9%	-26.0%
COc1ccc(CCC(=O)c2c(O)cc(O)cc2O[C@@H]2O[C@H](CO)[C@@H](O)[C@H](O)[C@H]2O)cc1	.	?	11.6%[23.9 µM]
Cc1ccc(-c2cc(C(=O)N3CCC(Cc4nncn4CC4CC4)CC3)c3ccccc3n2)cc1C	1.3%	i	-18.2%
COc1cccc(NC(=O)Nc2ccc3nc(N4CCN(C)CC4)cc(C)c3c2)c1	44.1%	.	-29.6%
CCOc1ccc(Nc2nc(-c3c(C)nc4ccccn34)cs2)cc1	-21.1%	?	?
O=C(O)COc1ccc(-c2nccc3c2C(=O)N(Cc2c[nH]c4ccccc24)CC(CNC(=O)c2cccc(Cl)c2)O3)cc1 (configuration not stated)	-2.4%	-16.6%	7.8%
COc1ccc(-c2nc(S(=O)(=O)c3ccc(Cl)cc3)c(NCc3ccccc3)o2)cc1	13.2%	.	2.3%
COc1ccc(CNC(=O)c2cc(C3CC3)nc3c2c(C)nn3-c2cccc(Cl)c2C)cc1	0.1%	.	4.8%
O=C(NCC(F)(F)F)c1nc2sccn2c1-c1ccc(C(F)(F)F)cc1	-11.2%	-1.6%	16.7%
CC(C)c1ccc(S(=O)(=O)N2CCC(CCc3nc(C4CCOCC4)no3)CC2)cc1	-20.8%	i	-5.3%
COc1ccc2[nH]cc(CCNC(C)=O)c2c1	-6.5%	?	0.8%
Cc1cccc(Cn2cc3c(=O)n(CC(=O)Nc4ccc(C)c(F)c4)nc-3c3cc(F)ccc32)c1	22.4µM*	.	-13.8%
O=C(NCc1ccccc1Cl)c1ccc2nnc(C3CCCC3)n2c1	25.7%	i	5.4%
CN1CCCC(c2n[nH]c(=O)n2-c2ccc3c(c2)OCO3)C1 (configuration not stated)	4.2%	4.7%	-2.3%
O=C(NCc1cccc(F)c1)c1ccc2c(c1)CC(=O)N2Cc1ccccc1	12.6µM*	-11.9%	-2.2%
SMILES	SNCA expr inh	GPT2 inhibitor	HEK293 viab
COCCC1(NC(=O)c2ccccc2)CCN(Cc2ccc3[nH]ccc3c2)CC1	18.4%	i	-2.5%
O=C(NCc1ccc2c(c1)OCO2)C1CCCCN1Cc1ccc(-c2ccsc2)cc1 (configuration not stated)	-31.9%	4.0%	-6.4%
Cc1cc(C)c2c(CC(=O)Nc3ccc(S(=O)(=O)N4CCCCC4)cc3)coc2c1	22.4µM*	.	-10.6%
COc1cc(C(=O)NC2CCN(C)CC2)ccc1Nc1ncc2c(n1)N(C1CCCC1)CCC(=O)N2C(C)C	8.4%	i	-5.0%
CCc1ccc(CNC(=O)C2(Cc3cccnc3)CCCCC(=O)N2)cc1 (configuration not stated)	-11.6%	-1.1%	-1.1%
Cc1ccc(F)cc1S(=O)(=O)N[C@@H]1CCN(Cc2ccc(OC(C)C)cc2)C1	.	2.7%	9.47µM*
CN(C)C(=O)COC(=O)c1cc(-c2ccc(C3CCNCC3)cc2)c2ccc(-c3ccc(C(F)(F)F)cc3)cc2c1	.	i	29.9µM*
O=[S+]1([O-])c2cccnc2OC(COc2ccccc2)CN1Cc1ccc2c(c1)OCO2 (configuration not stated)	0.7%[25.6 µM]	2.8%[27.3 µM]	-24.1%[23.9 µM]
CO[C@@H]1CCOC[C@H]1NS(=O)(=O)c1cc(F)ccc1C	29.7%	-1.7%[11.5 µM]	11.9%
Cc1ccc(Nc2ccnc(N3CCCC(C(=O)NCc4ccc5c(c4)OCO5)C3)n2)cc1 (configuration not stated)	?	i	-1.4%[12.5 µM]
COc1cccc(Nc2nc(-c3c(C)noc3C)cc3cc(CN(C)C)oc23)c1	32.2%[87.6 µM]	i	-15.2%[87.6 µM]
COc1cccc(-c2cccc(C(=O)N3CCN(C(=O)Nc4ccc(Cl)cc4)CC3)c2)c1	?	-0.6%	-2.5%[12.5 µM]
Cc1ccc(Nc2ccnc(N3CCCC(C(=O)NCc4cccs4)C3)n2)cc1 (configuration not stated)	-26.8%	i	-4.6%[12.5 µM]
O=c1[nH]sc2cc(Cl)ccc12	-29.4%[25.6 µM]	14.1µM*	-18.1%[23.9 µM]
Cc1ccc2c(CNCCc3ccc(Cl)cc3)c(C(=O)O)n(Cc3ccc(F)cc3)c2c1	-7.6%	.	4.3%
CC(C)(C)C1CCC2(CC1)NC(=O)N(CC(=O)Nc1ccc3c(c1)OCCO3)C2=O (configuration not stated)	5.4%	-2.8%	3.1%
CCCCNC(=O)CSc1nc2ccccc2nc1Cc1ccc(C)cc1	0.2%	.	-2.1%
Oc1ccc(-c2nc(-c3ccc(F)cc3)c(-c3ccncc3)[nH]2)cc1	1.36µM*!	?	?
CCc1cccc(NC(=O)Cn2nc3c4cc(F)ccc4n(Cc4cccc(C)c4)cc-3c2=O)c1	29.2%	.	-9.1%
O=S(=O)(c1ccccc1)c1nc(-c2ccc(F)cc2)oc1N1CCOCC1	44.9%	.	-11.5%
CC(C)c1nn(-c2c(Cl)cccc2Cl)c2nc(Cc3ccc(OCCO)cc3)[nH]c(=O)c12	0.192µM*	-1.7%	?
CCC[C@@H](C=O)NC(=O)[C@H](CC(C)C)NC(=O)[C@H](CC(C)C)NC(=O)OCc1ccccc1	1.92µM*	5.0%	?
CC[C@@H]1C(=O)N(C)c2cnc(Nc3ccc(C(=O)NC4CCC(N5CCN(CC6CC6)CC5)CC4)cc3OC)nc2N1C(C)C (some centres not stated)	43.1%	-0.4%	29.9µM*!
CN(C)C(=O)CNC(=O)c1cccc(-c2ccc(C(F)(F)F)cc2)c1	?	-21.7%	1.4%[12.5 µM]
COc1ccccc1Nc1ccnc(N2CCC(C(=O)NCC(F)F)CC2)n1	17.7%	i	-0.2%
